The nature of test [1]: qHTS assay to identify small molecule agonists of the estrogen receptor alpha (ER-alpha) signaling pathway in the presence of an antagonist - cell viability counter screen (AID 1259386).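 Also: series mostly up to about 92 µM; cells exposed to compounds for 22 h at 37 °C before the viability read; nearly all actives have a fitted effect of over 30% in size.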 The essentials:
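The test measures whether compounds kill ER-alpha reporter cells (VM7Luc4E2) under antagonist co-treatment (ICI-182,780, 10.0nM). Fluorescence from CellTiter-Fluor is read after a 22hr exposure.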

The target of test [2] is Progesterone receptor (Homo sapiens) (UniProt P06401). Kind of test: qHTS assay to identify small molecule agonists of the progesterone receptor (PR) signaling pathway (AID 1346784; calls by dose curve; also: nearly all actives have a fitted effect of over 30% in size). The gist of the method: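 HEK 293T PR-UAS-bla reporter cells, 2% charcoal-stripped FBS; 6 hr settle at 37C/5% CO2, compound (DMSO) 16 hr, LiveBLAzer B/G FRET substrate 2 hr RT, fluorescence intensity read.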
On the technique in general: In qHTS, concentration-response curves come from the screen itself.

The nature of test [3]: qHTS assay to identify small molecule antagonists of the progesterone receptor (PR) signaling pathway - cell viability counter screen (AID 1346798). Also: series mostly up to about 92 µM; nearly all actives have a fitted effect of over 50% in size. The essentials:
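Luminescence readout (CellTiter-Glo, 30 min, RT) of viability in PR-UAS-bla HEK293T cells exposed to compound and R5020 agonist for 16 hr at 37C, 5% CO2; run in the same wells as the beta-lactamase reporter read.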

Test [4] is described as follows: qHTS assay to identify small molecule agonists of the progesterone receptor (PR) signaling pathway - cell viability counter screen (AID 1346799; calls by dose curve; also: nearly all actives have a fitted effect of over 45% in size). The essentials:
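HEK293T PR-UAS-bla, 3,000 cells/well, 2% charcoal-stripped FBS; 6 h settle, compound 16 h at 37C/5% CO2; LiveBLAzer 2 h RT, then CellTiter-Glo 30 min RT, luminescence read.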

Test [5] can be described thus: qHTS assay to identify small molecule agonists of the TGF-beta/Smad signaling pathway - cell viability counter screen (AID 1346829). Also: top concentration of the series differs between compounds; nearly all actives have a fitted effect of over 45% in size. The essentials: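 In parallel with the Smad reporter read, viability of HEK 293T cells stably carrying SBE-bla is quantified by ATP luminescence following 5 hr compound treatment.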
Test [6] is described as follows: qHTS assay to identify small molecule agonists of the TGF-beta/Smad signaling pathway (AID 1346859; active = well fitted activation curve with a large enough effect in the signal ratio in the repeat runs, not every such curve was filed as active; the % refers to the signal ratio; also: series mostly up to about 77 µM). The gist of the method:
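Read-out: fluorescence at 460 and 530 nm (405 nm excitation) after a 2 hr room-temperature incubation with beta-lactamase FRET substrate. SBE-bla HEK 293T cells had been treated with test compounds for 5 hr at 37 C.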

Test [7] concerns the target Thyrotropin-releasing hormone receptor (Homo sapiens) (UniProt P34981). Kind of test: qHTS assay to identify small molecule antagonists of the thyrotropin-releasing hormone receptor (TRHR) signaling pathway (AID 1346877; active = well fitted inhibition curve with a large enough effect in the repeat runs, not every such curve was filed as active; also: series mostly up to about 51 µM). The gist of the method:
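Overnight-plated (18 h, 37 °C) HEK293 cells expressing TRHR were dye-loaded 2 h, treated with compound, then stimulated with TRH at 1 nM final. Fluorescence intensity was captured every second for 3 min.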

Test [8] shares this target. Kind of test: qHTS assay to identify small molecule agonists of the thyrotropin-releasing hormone receptor (TRHR) signaling pathway (AID 1346891; calls by dose curve;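 also: HEK293 cells expressing TRHR with calcium dye readout; series mostly up to about 58 µM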). The gist of the method:
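HEK293/TRHR cells, 1500 per well, 18 h 37 °C; Ca dye 2 h 37 °C; pin-tool compound addition (agonist mode); kinetic fluorescence 3 min, 1 s reads; 15 concentrations, triplicate.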

Test [9] can be described thus: Human pregnane X receptor (PXR) small molecule agonists, qHTS cell viability counter screen (AID 1346977). Also: nearly all actives have a fitted effect of over 50% in size. The essentials:
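Fluorescence read-out (CellTiter-Fluor) of viability in PXR-Luc HepG2 cells, multiplexed with the luciferase agonist read. Compounds in DMSO added after 5hr plating; 24hr total exposure at 37C, 5% CO2.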

The nature of test [10]: Caspase-3/7 induction in HepG2 cells by small molecules, qHTS assay (AID 1346978). Also: nearly all actives have a fitted effect of over 15% in size. The essentials: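 Wild-type HepG2 cells, 2,000/well, settled 5 hr at 37 C and 5% CO2, then compound-treated for 17 hr; caspase-3/7 activity read by luminescent Caspase-Glo 3/7 after 30 min at room temperature.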
A short description of test [11]: Caspase-3/7 induction in CHO-K1 cells by small molecules, qHTS cell viability counter screen (AID 1346979). Also: nearly all actives have a fitted effect of over 35% in size. The essentials: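 CHO-K1 wt, 1,500 cells/well; 5hr pre-incubation 37C/5% CO2; compound pin transfer (DMSO); 16hr exposure; CellTiter-Fluor added, 1hr, fluorescence read.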
Test [12] can be described thus: Caspase-3/7 induction in CHO-K1 cells by small molecules, qHTS assay (AID 1346980). Also: nearly all actives have a fitted effect of over 15% in size. The essentials:
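Wild-type CHO-K1 cells exposed to compounds for 17hr at 37 C, 5% CO2. Caspase-3/7 activity then measured by Caspase-Glo 3/7 luminescence after 30min at room temperature.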

Test [13] can be described thus: Caspase-3/7 induction in HepG2 cells by small molecules, qHTS cell viability counter screen (AID 1346981). Also: series mostly up to about 92 µM; nearly all actives have a fitted effect of over 30% in size. The essentials: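 Treatment of HepG2 cells with DMSO-delivered compounds ran 16 hr at 37 C following a 5-hr pre-incubation of 2,000 cells/well. CellTiter-Fluor fluorescence, read after 1 hr, served as the viability measure in a qHTS format.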
In test [14] the target is Progesterone receptor (Homo sapiens) (UniProt P06401). Kind of test: qHTS assay to identify small molecule antagonists of the progesterone receptor (PR) signaling pathway (AID 1346795; active = well fitted inhibition curve with a large enough effect in the signal ratio in the repeat runs, not every such curve was filed as active; the % refers to the signal ratio). The gist of the method:
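Beta-lactamase reporter, HEK293T PR-UAS-bla line; 2% charcoal-stripped FBS; 6 hr pre-incubation, 37C/5% CO2. Compound + R5020 1 nM final, 16 hr. LiveBLAzer B/G FRET substrate, 2 hr RT; fluorescence intensity read.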

Test [15] concerns the target Nuclear receptor subfamily 1 group I member 2 (Homo sapiens) (UniProt O75469). The experiment in a line: Human pregnane X receptor (PXR) small molecule agonists, qHTS assay (AID 1346982). Also: nearly all actives have a fitted effect of over 35% in size. Also: potency is read from the fitted curve at half-maximal effect. The gist of the method: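 Stable HepG2 line reporting PXR-mediated CYP3A4 expression via luciferase. Treatment: 24 hr with compounds in DMSO at 37 C. Detection: ONE-Glo luminescence.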

Test [16] has as its target Nuclear receptor subfamily 1 group I member 2 (Rattus norvegicus) (UniProt Q9R1A7). Kind of test: Rat pregnane X receptor (rPXR) activation by small molecules, qHTS assay (AID 1346983). Also: nearly all actives have a fitted effect of over 20% in size. Conditions: rPXR luciferase reporter cells, One-Glo luminescence, 24 h; max activation: active compounds read high. The gist of the method: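 Cell-based rPXR activation assay: rPXR cells, 2,000 per well, rested 5hr at 37 C, then exposed to compounds in DMSO for 24 hr at 37 C. Luciferase activity read by One-Glo luminescence after 30 min at room temperature.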

The target of test [17] is Nuclear receptor subfamily 1 group I member 2 (Homo sapiens) (UniProt O75469). Kind of test: CYP3A4 induction through human pregnane X receptor (PXR) by small molecules, qHTS assay (AID 1346984). Also: nearly all actives have a fitted effect of over 40% in size. The essentials:
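After 24 h at 37C with compound, DPX-2 cells (HepG2, co-transfected PXR response element and CYP3A4 promoter-luciferase) got 3uM final P450-Glo Luciferin-IPA for 3 h; One-Glo luminescence followed.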

Test [18] in a line: qHTS assay to identify small molecule antagonists of the TGF-beta/Smad signaling pathway - cell viability counter screen (AID 1346824). Also: nearly all actives have a fitted effect of over 50% in size. The gist of the method:
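SBE-bla HEK 293T cells, incubated overnight, then compound plus 0.25 ng/mL TGF-beta1 (stock added) for 5 hr at 37 C. Viability was read in the same wells by CellTiter-Glo luminescence after 30 min at room temperature.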

The target in test [19] is Nuclear receptor subfamily 1 group I member 2 (Homo sapiens) (UniProt O75469). The experiment in a line: Human pregnane X receptor (PXR) activation by small molecules, qHTS assay (AID 1346985). Also: nearly all actives have a fitted effect of over 40% in size. The essentials:
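DPX-2 cells (HepG2 co-transfected with a PXR response element and a CYP3A4-promoter luciferase construct) were seeded at 2,000 per well, rested 5 hr at 37C, then exposed to DMSO-dissolved compounds for 24 hr. Activation was read as luciferase luminescence.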

From PubChem BioAssay (Tox21) come the findings set out here.

Unmarked numbers belong to inactive results. Results filed as inconclusive are left out. Active and inactive are the calls of the source. Unless noted, calls follow the shape of the dose curve; as a rule, active = well fitted curve in the direction sought with a large enough effect in the repeat runs; inconclusive = weak or mixed curves; inactive = no such curve, though single readings can be large; an effect the other way counts as inactive or inconclusive.
% is scaled to controls: 0 for no effect and ±100 for the full control effect.

Sequence of Progesterone receptor (Homo sapiens) (P06401 whole entry, looked up): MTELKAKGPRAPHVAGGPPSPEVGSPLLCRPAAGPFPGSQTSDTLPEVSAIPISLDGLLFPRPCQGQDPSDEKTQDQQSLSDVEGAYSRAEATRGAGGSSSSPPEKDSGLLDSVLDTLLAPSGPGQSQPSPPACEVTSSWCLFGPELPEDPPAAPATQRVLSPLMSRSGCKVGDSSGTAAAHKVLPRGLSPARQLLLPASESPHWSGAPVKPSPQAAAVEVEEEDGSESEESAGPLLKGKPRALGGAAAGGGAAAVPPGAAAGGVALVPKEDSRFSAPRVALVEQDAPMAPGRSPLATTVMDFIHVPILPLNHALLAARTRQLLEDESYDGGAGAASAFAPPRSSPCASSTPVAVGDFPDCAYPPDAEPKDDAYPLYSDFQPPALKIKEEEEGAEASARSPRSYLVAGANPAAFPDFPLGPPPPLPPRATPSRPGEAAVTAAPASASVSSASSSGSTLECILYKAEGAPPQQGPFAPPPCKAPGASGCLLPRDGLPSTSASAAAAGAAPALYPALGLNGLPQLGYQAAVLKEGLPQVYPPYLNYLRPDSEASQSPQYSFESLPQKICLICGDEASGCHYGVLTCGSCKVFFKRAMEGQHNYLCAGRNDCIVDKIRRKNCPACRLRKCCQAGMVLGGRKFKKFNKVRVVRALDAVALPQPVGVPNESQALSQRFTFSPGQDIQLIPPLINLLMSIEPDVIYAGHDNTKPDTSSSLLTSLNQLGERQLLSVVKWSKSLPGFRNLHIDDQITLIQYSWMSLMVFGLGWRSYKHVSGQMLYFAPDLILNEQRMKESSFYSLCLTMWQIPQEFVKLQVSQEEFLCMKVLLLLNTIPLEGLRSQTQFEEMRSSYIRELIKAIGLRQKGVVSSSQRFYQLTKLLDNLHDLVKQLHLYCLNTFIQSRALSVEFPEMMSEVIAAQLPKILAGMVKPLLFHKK
Sequence of Thyrotropin-releasing hormone receptor (Homo sapiens) (P34981 whole entry, looked up): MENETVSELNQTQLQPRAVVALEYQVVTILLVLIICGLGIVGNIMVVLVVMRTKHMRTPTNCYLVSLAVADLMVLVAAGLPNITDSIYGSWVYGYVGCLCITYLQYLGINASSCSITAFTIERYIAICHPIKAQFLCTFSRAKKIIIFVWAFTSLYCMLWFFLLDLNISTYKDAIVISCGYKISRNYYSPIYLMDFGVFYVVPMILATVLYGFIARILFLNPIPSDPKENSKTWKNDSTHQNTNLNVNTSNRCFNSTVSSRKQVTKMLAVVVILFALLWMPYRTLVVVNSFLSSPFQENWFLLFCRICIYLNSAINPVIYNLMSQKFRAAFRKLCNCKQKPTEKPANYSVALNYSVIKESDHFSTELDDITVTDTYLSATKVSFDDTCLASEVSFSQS
Sequence of Nuclear receptor subfamily 1 group I member 2 (Homo sapiens) (O75469 whole entry, looked up): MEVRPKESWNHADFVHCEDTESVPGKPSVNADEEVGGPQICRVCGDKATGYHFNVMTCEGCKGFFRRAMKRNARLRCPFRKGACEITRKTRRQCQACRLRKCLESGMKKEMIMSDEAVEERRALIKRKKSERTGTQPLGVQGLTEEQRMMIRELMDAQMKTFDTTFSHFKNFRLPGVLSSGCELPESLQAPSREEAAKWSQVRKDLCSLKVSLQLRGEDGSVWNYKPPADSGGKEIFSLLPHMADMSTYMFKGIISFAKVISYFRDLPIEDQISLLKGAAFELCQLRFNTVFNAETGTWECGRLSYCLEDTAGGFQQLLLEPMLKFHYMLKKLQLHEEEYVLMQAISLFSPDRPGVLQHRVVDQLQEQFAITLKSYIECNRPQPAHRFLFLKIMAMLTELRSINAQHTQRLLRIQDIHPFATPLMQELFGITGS
Sequence of Nuclear receptor subfamily 1 group I member 2 (Rattus norvegicus) (Q9R1A7 whole entry, looked up): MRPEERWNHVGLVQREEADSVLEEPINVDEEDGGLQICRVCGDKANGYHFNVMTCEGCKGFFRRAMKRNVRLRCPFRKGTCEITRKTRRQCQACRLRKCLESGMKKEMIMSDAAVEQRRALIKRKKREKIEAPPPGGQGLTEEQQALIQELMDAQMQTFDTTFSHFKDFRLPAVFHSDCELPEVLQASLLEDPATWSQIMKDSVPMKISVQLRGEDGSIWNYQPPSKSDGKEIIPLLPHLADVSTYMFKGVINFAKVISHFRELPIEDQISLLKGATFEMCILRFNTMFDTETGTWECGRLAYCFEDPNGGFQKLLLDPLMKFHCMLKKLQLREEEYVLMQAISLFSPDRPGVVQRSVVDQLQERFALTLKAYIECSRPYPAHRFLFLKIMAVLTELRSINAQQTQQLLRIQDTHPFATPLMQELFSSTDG

As for `Nc1ccc2cc(S(=O)(=O)O)ccc2c1`, the outcome in [1], in test [5], in test [6], in [7], in test [8] and in test [10] was inactive. Besides, the outcome in [12] and in test [13] was inactive. The Potency result in [2], in [3], in test [4], in [9] and in test [11] was “inactive” throughout.
As for `CN(C)CCOC(c1ccc(Cl)cc1)c1ccccn1` (stereo unspecified), the result in test [1], in test [5], in test [6], in test [7], in [8] and in test [10] was inactive. Further, the outcome in test [12] and in test [13] was inactive. For the same compound, the Potency result in test [2], in test [14], in [3], in test [4], in [9] and in test [11] was “inactive” each time. The Potency result in test [15] and in test [17] was “inactive” in each case. In addition, the max activation in test [16] is -0.352%.
In the case of `COc1nc(C)nc(N)n1`, the result in test [1], in [5], in [6], in test [7], in [8] and in [10] was inactive. The result in test [12] and in [13] was inactive. In addition, the Potency entry in test [2], in [14], in test [3], in test [4], in test [9] and in test [15] was “inactive” each time.
As to `C=C(C)C(=O)NCCC[N+](C)(C)C`, the result in [1], in test [18], in [5], in test [6], in [10] and in test [12] was inactive. The result in test [13] was inactive. Besides, the Potency entry in test [2], in test [14], in [4], in test [9], in test [11] and in test [15] was “inactive” each time.
On to `CC(O)CN(CCCN(C)C)CCCN(C)C` (stereo unspecified), for which the result in test [1], in [5], in [6], in test [7], in test [8] and in test [10] was inactive. The result in [12] and in test [13] was inactive. Besides, the Potency result in test [2], in [14], in [3], in test [4], in test [9] and in [11] was “inactive” throughout. Further, the Potency result in [15] was “inactive”.
With `CCCCCCCCCCCl`, the outcome in [1], in test [18], in test [5], in [6], in test [7] and in test [8] was inactive. For the same compound, the result in [10], in test [12] and in [13] was inactive. Also, the Potency result in test [2], in [14], in test [4], in test [9], in test [11] and in test [15] was “inactive” in each case.
`NC(CS)C(=O)O` (stereo unspecified): the outcome in test [1], in test [18], in [5], in test [6], in test [10] and in [12] was inactive. The compound was called inactive in test [13]. In addition, the Potency entry in test [2], in [14], in test [3], in test [9], in test [11] and in test [15] was “inactive” each time. In addition, the Potency result in test [17] and in [19] was “inactive” in each case. In addition, in test [16], the max activation was -0.0152%.
In the case of `C=C(C)[C@H]1CC=C(C)CC1`, the outcome in test [1], in test [18], in [5], in test [6], in test [10] and in test [12] was inactive. In addition, the compound was classed as inactive in [13]. For the same compound, the Potency entry in test [2], in test [3], in test [4], in test [9] and in test [11] was “inactive” throughout. The Potency in [15] was 61.1 µM (active).
